The source made the active and inactive calls. Unless noted, how the calls were made is not given here.
Tests used:
[1] = test system: Wnt5a (protein binding on small-molecule microarray); experiment: Wnt5a binders on small-molecule microarray, primary screen, biophysical, 635/667 nm fluorescence (AID 1142); settings: 635 nm fluorescence, higher = more signal;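 further: fluorescence read at 667 nm with signal to noise per printed feature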
[2] = cell viability in Huh7 cells, primary screen, cytotoxicity control for HCV replication inhibitor project, CellTiter-Glo luminescence, basal, 48 h (AID 1143); settings: Huh7 HCV replicon, higher = more signal, called active from +8 up or from −8 down;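 further: Huh7 hepatoma cells carrying a hepatitis C replication reporter with no stimulus; test concentration not given here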
[3] = P. aeruginosa biofilm formation inhibitors, primary screen, PAO1 strain, BacTiter-Glo luminescence, LB-PBS (AID 1144); settings: 12 h, higher = more signal
[4] = CREB reporter modulators without forskolin, primary screen, cell-based, PC12, CRE-LacZ reporter, unstimulated (AID 1145); settings: no forskolin, luminescence, 4.5 h, higher = more signal, called active from +8 up or from −8 down
[5] = CREB reporter modulators under forskolin, primary screen, cell-based, PC12, CRE-LacZ reporter, forskolin-stimulated (AID 1146); settings: luminescence, 4.5 h, higher = more signal, called active from +8 up or from −8 down;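 further: PC12 cells with 6xCRE LacZ reporter stimulated by forskolin 10 µM; beta-galactosidase reporter signal reflecting CREB driven transcription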
[6] = biological target: Streptavidin (Streptomyces avidinii) (UniProt P22629); experiment: streptavidin binders on small-molecule microarray, primary screen, artefact control for SMM compound annotation, biophysical, 635/667 nm fluorescence (AID 1147); settings: streptavidin binding, higher = more signal;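 further: signal reflects streptavidin binding to arrayed compounds as a control protein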
Chain of Streptavidin (Streptomyces avidinii) (P22629 whole entry, looked up): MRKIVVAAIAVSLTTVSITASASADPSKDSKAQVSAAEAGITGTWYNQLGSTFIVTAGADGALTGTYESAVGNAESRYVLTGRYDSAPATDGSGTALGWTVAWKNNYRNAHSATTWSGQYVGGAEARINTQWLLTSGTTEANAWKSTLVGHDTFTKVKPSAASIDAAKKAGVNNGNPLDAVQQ

[7] = small-molecule binders of probe aInhba, primary screen, biochemical, small-molecule microarray, 635/667 nm fluorescence (AID 1148); settings: higher = more signal;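 further: score merges 667nm spot fluorescence with signal-to-noise for antibody binding to printed compounds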
Torsin-1A (Homo sapiens) [8] = biological target: Torsin-1A (Homo sapiens) (UniProt O14656); experiment: torsin A binders from cell lysate, primary screen, small-molecule microarray, wild-type, 635/667 nm (AID 1149); settings: COS7 hTOR1A-WT lysate, 635 nm fluorescence, higher = more signal
Chain of Torsin-1A (Homo sapiens) (O14656 whole entry, looked up): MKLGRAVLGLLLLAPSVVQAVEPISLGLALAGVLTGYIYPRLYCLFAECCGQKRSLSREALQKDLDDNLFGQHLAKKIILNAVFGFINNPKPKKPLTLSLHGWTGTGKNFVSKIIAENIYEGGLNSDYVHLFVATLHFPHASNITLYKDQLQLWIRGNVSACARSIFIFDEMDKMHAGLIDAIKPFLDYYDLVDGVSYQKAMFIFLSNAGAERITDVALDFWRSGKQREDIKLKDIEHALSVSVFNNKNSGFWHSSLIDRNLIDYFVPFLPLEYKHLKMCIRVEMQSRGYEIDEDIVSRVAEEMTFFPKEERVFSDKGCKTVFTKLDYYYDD

Torsin-1A (Homo sapiens) [9] = biological target: Torsin-1A (Homo sapiens) (UniProt O14656); experiment: small-molecule binders of mutant TOR1A in lysate, primary screen, cell lysate, small-molecule microarray, COS7 lysate, 635/667 nm fluorescence (AID 1150); settings: COS7 hTOR1A mutant lysate, 635 nm fluorescence, higher = more signal;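 further: score pools 667 nm emission and signal to noise measuring lysate protein binding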
[10] = test system: Sonic hedgehog protein (Shh); experiment: small-molecule binders of Shh protein, primary screen, biochemical, small-molecule microarray, 635/667 nm fluorescence (AID 1151); settings: small-molecule microarray binding, 635 nm fluorescence; higher = more signal;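 further: Shh protein binding to compounds spotted on small-molecule microarray slides; score combines spot fluorescence intensity with signal-to-noise across triplicate slides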
[11] = E. coli DRC41 culture turbidity changes, primary screen, E. coli filamentation inducer project, strain DRC41, OD650, 48 h (AID 1152);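 further: E. coli MC1000 strain DRC41 lacking acrAB efflux pump and sulA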; settings: E. coli DRC41 (acrAB sulA), higher = more signal, called active from +8 up or from −8 down
[12] = small-molecule binders of probe aLefty1, primary screen, biochemical, small-molecule microarray, 635/667 nm fluorescence (AID 1153); settings: higher = more signal;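 further: score merges spot fluorescence with signal-to-noise ratio from the scanned slide images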
[13] = PSAC antagonists in infected red cells, primary screen, cell-based, P. falciparum Indochina, OD700, 1 h (AID 1154); settings: P. falciparum Indochina infected RBC osmotic lysis, higher = more signal, called active from +8 up or from −8 down
[14] = PSAC antagonists in infected red cells, primary screen, cell-based, P. falciparum Indochina, OD700, 2 h (AID 1155);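 further: lysis reports solute entry through the parasite surface anion channel PSAC; channel blockers reduce lysis of infected cells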; settings: P. falciparum Indochina infected erythrocytes, osmotic lysis OD700; higher = more signal, called active from +8 up or from −8 down
[15] = osmotic lysis modulators in infected erythrocytes, primary screen, PSAC antagonist project, cell-based, P. falciparum Indochina, OD700, 3 h (AID 1156); settings: higher = more signal, called active from +8 up or from −8 down
[16] = PSAC antagonists in infected red cells, primary screen, cell-based, P. falciparum Indochina, OD700, 18 h (AID 1157); settings: P. falciparum Indochina infected erythrocytes, osmotic lysis OD700, 18 h; higher = more signal, called active from +8 up or from −8 down
[17] = modulators of S6 phosphorylation in cells, primary screen, cell-based, A549, cytoblot, luminescence, serum-stimulated (AID 1158); settings: A549 phospho-S6 cytoblot, 5 h, higher = more signal;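 further: serum-stimulated A549 lung adenocarcinoma cells; signal is phosphorylated S6 detected by cytoblot immunostaining with HRP secondary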
[18] = biological target: NADPH oxidase 2 (Homo sapiens) (UniProt P04839); experiment: NOX2-dependent H2O2 signal modulators, primary screen, NOX inhibitor project, cell-based, HEK293-NOX2, PMA-stimulated, Amplex Red fluorescence (AID 1159); settings: 45 min, higher = more signal, called active from +8 up or from −8 down; further: test concentration not given here
Chain of NADPH oxidase 2 (Homo sapiens) (P04839 whole entry, looked up): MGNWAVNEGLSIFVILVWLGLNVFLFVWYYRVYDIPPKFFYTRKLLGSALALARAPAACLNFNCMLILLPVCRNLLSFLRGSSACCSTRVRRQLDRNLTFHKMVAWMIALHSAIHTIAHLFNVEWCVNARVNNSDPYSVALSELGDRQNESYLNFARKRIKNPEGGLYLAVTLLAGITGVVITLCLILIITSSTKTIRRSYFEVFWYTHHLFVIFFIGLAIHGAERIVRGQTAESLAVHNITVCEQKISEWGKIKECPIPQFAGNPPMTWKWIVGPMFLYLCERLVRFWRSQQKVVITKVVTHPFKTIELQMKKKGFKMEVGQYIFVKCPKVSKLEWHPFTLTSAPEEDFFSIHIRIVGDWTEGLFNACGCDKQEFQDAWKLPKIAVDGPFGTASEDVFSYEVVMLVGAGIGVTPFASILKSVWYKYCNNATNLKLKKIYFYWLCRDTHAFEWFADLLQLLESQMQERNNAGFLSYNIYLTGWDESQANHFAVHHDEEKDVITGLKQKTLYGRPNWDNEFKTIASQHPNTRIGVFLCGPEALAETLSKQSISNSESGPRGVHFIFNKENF

[19] = biological target: NADPH oxidase 4 (Homo sapiens) (UniProt Q9NPH5); experiment: NOX4-dependent H2O2 signal modulators, primary screen, NOX inhibitor project, cell-based, HEK293-NOX4, tetracycline-induced, Amplex Red fluorescence (AID 1160); settings: 45 min, higher = more signal, called active from +8 up or from −8 down
Chain of NADPH oxidase 4 (Homo sapiens) (Q9NPH5 whole entry, looked up): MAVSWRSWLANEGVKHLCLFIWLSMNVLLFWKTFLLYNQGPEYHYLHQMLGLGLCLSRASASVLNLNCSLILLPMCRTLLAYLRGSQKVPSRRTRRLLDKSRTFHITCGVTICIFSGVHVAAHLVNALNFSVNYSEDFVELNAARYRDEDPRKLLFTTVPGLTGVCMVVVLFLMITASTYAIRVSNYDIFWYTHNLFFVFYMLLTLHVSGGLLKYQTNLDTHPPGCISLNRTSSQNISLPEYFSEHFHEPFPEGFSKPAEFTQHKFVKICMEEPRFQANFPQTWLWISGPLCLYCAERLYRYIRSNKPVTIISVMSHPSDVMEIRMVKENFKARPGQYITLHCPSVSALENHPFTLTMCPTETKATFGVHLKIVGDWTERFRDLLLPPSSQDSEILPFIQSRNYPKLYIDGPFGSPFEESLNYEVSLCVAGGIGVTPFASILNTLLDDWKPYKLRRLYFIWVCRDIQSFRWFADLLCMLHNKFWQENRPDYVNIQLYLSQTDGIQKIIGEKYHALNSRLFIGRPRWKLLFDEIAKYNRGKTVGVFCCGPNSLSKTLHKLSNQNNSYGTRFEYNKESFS

[20] = biological target: NADPH oxidase 5 (Homo sapiens) (UniProt Q96PH1); experiment: NOX5-dependent H2O2 signal modulators, primary screen, NOX inhibitor project, cell-based, HEK293-NOX5, Amplex Red fluorescence (AID 1161); settings: HEK293-NOX5, ionomycin, 45 min, higher = more signal
Chain of NADPH oxidase 5 (Homo sapiens) (Q96PH1 whole entry, looked up): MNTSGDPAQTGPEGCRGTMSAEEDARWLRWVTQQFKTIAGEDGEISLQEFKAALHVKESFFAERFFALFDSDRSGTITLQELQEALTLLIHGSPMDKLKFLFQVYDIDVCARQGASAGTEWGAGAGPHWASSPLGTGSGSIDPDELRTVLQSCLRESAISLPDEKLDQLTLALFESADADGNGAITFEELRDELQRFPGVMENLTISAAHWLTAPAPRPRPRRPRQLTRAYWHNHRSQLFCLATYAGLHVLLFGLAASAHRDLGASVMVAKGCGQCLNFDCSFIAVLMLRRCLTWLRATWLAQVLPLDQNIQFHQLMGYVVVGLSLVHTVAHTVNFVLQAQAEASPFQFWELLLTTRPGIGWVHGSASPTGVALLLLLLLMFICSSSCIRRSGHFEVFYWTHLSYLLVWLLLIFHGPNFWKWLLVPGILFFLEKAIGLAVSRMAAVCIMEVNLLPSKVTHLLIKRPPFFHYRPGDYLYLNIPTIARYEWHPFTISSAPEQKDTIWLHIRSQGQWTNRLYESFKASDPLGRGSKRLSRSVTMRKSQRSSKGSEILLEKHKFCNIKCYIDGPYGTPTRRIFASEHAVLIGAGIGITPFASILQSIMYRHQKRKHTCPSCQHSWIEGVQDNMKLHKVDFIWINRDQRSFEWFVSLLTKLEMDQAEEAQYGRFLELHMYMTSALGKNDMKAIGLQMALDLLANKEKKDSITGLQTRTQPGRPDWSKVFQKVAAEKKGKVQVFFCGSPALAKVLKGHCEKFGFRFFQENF

Row | Structure (SMILES) | composite z-score [1] | z-score [2] | z-score [3] | z-score [4] | z-score [5] | composite z-score [6] | composite z-score [7] | composite z-score (Torsin-1A (Homo sapiens) [8]) | composite z-score (Torsin-1A (Homo sapiens) [9]) | composite z-score [10] | z-score [11] | composite z-score [12] | z-score [13] | z-score [14] | z-score [15] | z-score [16] | z-score [17] | z-score [18] | z-score [19] | z-score [20]
1 | CCCCC(=C=CC[C@H](O)c1ccccc1OCCO)C[C@H](O)c1cc(Cl)cc(Cl)c1O | 0.121 | -0.433 (inactive) | -0.0417 (inactive) | 7.91 (inactive) | 1.57 (inactive) | -0.18 | -0.0471 | 0.873 | 0.234 | 0.66 | -0.0999 (inactive) | -0.0989 | 15.9 (active) | 2.79 (inactive) | -0.179 (inactive) | 1.46 (inactive) | 0.276 | -0.565 (inactive) | -1.5 (inactive) | -2.02
2 | COc1ccc(CCNC(=O)[C@@]2(C)c3ccccc3C(=O)N(Cc3ccccc3)[C@H]2c2ccc(CO)cc2)cc1 | 0.968 | -5.28 (inactive) | -2.01 (inactive) | 0.208 (inactive) | 0.303 (inactive) | 1.3 | 0.122 | 2.07 | 1.67 | 2.16 | 1.09 (inactive) | 0.187 | 6.03 (inactive) | 0.219 (inactive) | 0.474 (inactive) | -0.73 (inactive) | 2.24 | -3.58 (inactive) | -3.9 (inactive) | -4.78
3 | CCCCCN1CC=CC23O[C@@H]4C=CCCOC(=O)C4[C@H]2C(=O)N(CCCO)[C@@H]3C1=O (stereo not given in full) | -0.309 | -2.45 (inactive) | -1.06 (inactive) | -0.492 (inactive) | -0.285 (inactive) | -0.559 | -0.128 | -0.0271 | -1.09 | 0.4 | 2.03 (inactive) | -0.151 | -0.235 (inactive) | -1.49 (inactive) | 1.17 (inactive) | -1.02 (inactive) | 0.655 | -1.16 (inactive) | -1.08 (inactive) | -0.705
4 | CCN(CC)c1ccc(N2CC=CC34O[C@@H]5C=CCOC(=O)[C@@H]5[C@H]3C(=O)N(CCCCCO)[C@@H]4C2=O)cc1 (stereo not given in full) | -0.253 | -0.286 (inactive) | 0.555 (inactive) | 1.57 (inactive) | -0.0409 (inactive) | -0.93 | -0.186 | 1.03 | 1.06 | 0.146 | 0.825 (inactive) | 0.271 | 1.29 (inactive) | 0.172 (inactive) | 1.36 (inactive) | 0.113 (inactive) | -0.491 | 0.766 (inactive) | 0.449 (inactive) | 1.67
5 | C=CCOC(=O)[C@@H]1[C@H]2C(=O)O[C@H](c3ccccc3)[C@H](c3ccccc3)N2[C@H](c2ccc(OCCOC(=O)[C@H]3C[C@H]4C(=O)N[C@@H](Cc5ccccc5)C(=O)N4[C@H]3c3ccc(O)cc3)cc2)[C@@]12C(=O)Nc1ccc(I)cc12 | 0.388 | -0.409 (inactive) | -0.00469 (inactive) | 5.82 (inactive) | 11.7 (active) | 0.593 | -0.0391 | 0.72 | 0.544 | 1.81 | -1.78 (inactive) | -0.539 | 6.54 (inactive) | 5.05 (inactive) | -2.73 (inactive) | 2.58 (inactive) | -1.77 | 3.07 (inactive) | 0.471 (inactive) | 3.69
6 | CC(c1ccccc1)C(O)C1C=CC2C(=O)N(Cc3ccccc3)C(=O)C2N1n1cnnc1 (stereo not given) | 0.0618 | -0.0357 (inactive) | 0.144 (inactive) | -0.172 (inactive) | 0.945 (inactive) | 0.705 | -0.145 | 0.327 | 0.358 | -0.506 | -2.13 (inactive) | -0.13 | 1.78 (inactive) | 0.975 (inactive) | 0.0175 (inactive) | 0.929 (inactive) | -0.396 | -0.217 (inactive) | -1.09 (inactive) | -1.02
7 | C=C(COC)C(=O)CC[C@@H](OC(=O)c1ccccc1-c1ccccc1C(=O)O)c1ccc(CO)o1 | 1.24 | -7.58 (inactive) | 0.164 (inactive) | 8.29 (active) | 5.1 (inactive) | -0.517 | -0.188 | 1.67 | 0.404 | 1.91 | -0.448 (inactive) | -0.0032 | 0.508 (inactive) | 0.802 (inactive) | -2.11 (inactive) | 0.698 (inactive) | -1 | -3.41 (inactive) | -1.58 (inactive) | -3.07
8 | CN1C(=O)C2C(C1=O)C1C=C(c3ccc(CO)cc3)C2C(C2CC2)N1Cc1sc2ccccc2c1Cl (stereo not given) | 0.567 | -3.96 (inactive) | 0.277 (inactive) | 2.75 (inactive) | -0.825 (inactive) | 2.1 | 0.432 | 1.08 | 1.57 | 0.25 | 0.743 (inactive) | 0.146 | 20.7 (active) | 5.75 (inactive) | 0.713 (inactive) | 1.82 (inactive) | 0.0504 | -3.97 (inactive) | -0.852 (inactive) | -3.7
9 | C=CCN1C(=O)[C@@]2(O[C@@H](CCO)[C@H]([Si](C)(C)c3ccc(OC)cc3)[C@H]2C)c2cc(NC(C)=O)ccc21 | 0.303 | -4.72 (inactive) | 0.445 (inactive) | 7.68 (inactive) | 0.766 (inactive) | -0.0236 | 0.0982 | 0.31 | 0.364 | 1.85 | -0.149 (inactive) | 0.0429 | 23.7 (active) | 8.14 (active) | 0.502 (inactive) | 1.26 (inactive) | 0.0792 | -1.07 (inactive) | -0.0526 (inactive) | -0.391

— PubChem BioAssay
